Results from PubChem BioAssay (NCI).
Compounds without any hit were thinned out: in the full panel of roughly 79,000, 15% have a hit. Active and inactive are the calls of the source. Rule as the data show it: active = growth inhibition above about 70%; inactive = the rest.

What was measured:
[1] = NCI Yeast Anticancer Drug Screen. Data for the rad52 strain (AID 147);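 also: 0% = growth of vehicle-treated control cultures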; conditions: S. cerevisiae rad52 mutant growth inhibition, stronger effect = higher value
Method in brief: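 Genetically altered yeast (DNA damage repair defect) treated with compound; inhibition calculated relative to vehicle.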

[2] = NCI Yeast Anticancer Drug Screen. Data for the wt1 strain (AID 149);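 also: 0% = growth of vehicle-treated wt1 cultures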; conditions: S. cerevisiae wt1 strain (SPY 50644) growth inhibition, stronger effect = higher value
Method in brief: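 Vehicle-normalised growth inhibition; strain wt1; compound exposure.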

[3] = NCI Yeast Anticancer Drug Screen. Data for the rad50 strain (AID 155);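 also: 0% = growth of vehicle-only cultures of the same strain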; conditions: S. cerevisiae rad50 strain growth inhibition, stronger effect = higher value
Method in brief: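 A DNA repair-deficient yeast mutant serves as the test organism; compound-induced growth inhibition is calculated against vehicle-treated cells.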

[4] = NCI Yeast Anticancer Drug Screen. Data for the mec2-1 strain (AID 157); conditions: S. cerevisiae mec2-1 strain, stronger effect = higher value
Method in brief: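 Cells of the genetically defined mec2-1 yeast strain are incubated with test compound. Inhibition of growth is calculated against vehicle-treated controls.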

[5] = NCI Yeast Anticancer Drug Screen. Data for the rad14 strain (AID 159);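 also: 0% = growth of vehicle-treated control cultures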; conditions: S. cerevisiae rad14 strain growth inhibition, stronger effect = higher value
Method in brief: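 Vehicle-treated cultures served as the baseline for growth inhibition of a DNA repair-mutant yeast strain exposed to each compound.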

[6] = NCI Yeast Anticancer Drug Screen. Data for the sgs1 mgt1 strain (AID 161);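 also: 0% = growth of cultures given vehicle only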; conditions: S. cerevisiae sgs1 mgt1 strain, stronger effect = higher value
Method in brief: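 Test agents were incubated with a DNA-repair-mutant yeast strain. Growth was then read and compared against vehicle-treated controls.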

[7] = NCI Yeast Anticancer Drug Screen. Data for the cln2 rad14 strain (AID 165);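 also: 0% = growth equal to vehicle treated cultures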; conditions: S. cerevisiae cln2 rad14 strain, stronger effect = higher value
Method in brief: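 The screen exposed genetically defined yeast (cln2 rad14) to test compounds and scored growth inhibition relative to vehicle-treated controls.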

[8] = NCI Yeast Anticancer Drug Screen. Data for the bub3 strain (AID 167); conditions: S. cerevisiae bub3 mutant strain, stronger effect = higher value
Method in brief: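 Inhibition values come from growth of compound-treated mutant yeast normalised to vehicle-treated controls.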

[9] = NCI Yeast Anticancer Drug Screen. Data for the wt2 strain (AID 169);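 also: 0% = growth of vehicle-treated yeast cultures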; conditions: S. cerevisiae wt2 strain growth inhibition, stronger effect = higher value
Method in brief: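 Steps: yeast strain treated with compound; growth recorded; inhibition calculated relative to cultures given vehicle alone.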

[10] = NCI Yeast Anticancer Drug Screen. Data for the mlh1 strain (AID 171);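 also: 0% = growth of vehicle-treated control cultures of the same strain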; conditions: S. cerevisiae mlh1 strain growth inhibition, stronger effect = higher value
Method in brief: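 Yeast screen: mutant strain plus compound, growth scored against vehicle control wells.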

[11] = NCI Yeast Anticancer Drug Screen. Data for the sgs1 strain (AID 173);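 also: 0% = growth of vehicle-only control cultures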; conditions: S. cerevisiae sgs1 mutant, stronger effect = higher value
Method in brief: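 Inhibition of yeast growth served as the measure. The mutant strain was treated with each compound, and growth was normalised to cultures receiving vehicle alone.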

[12] = NCI Yeast Anticancer Drug Screen. Data for the mlh1 rad18 strain (AID 175); conditions: S. cerevisiae mlh1 rad18 strain growth inhibition, stronger effect = higher value
Method in brief: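 Compound-treated yeast growth, normalised to vehicle controls. Strain bears defined DNA repair mutations.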

[13] = NCI Yeast Anticancer Drug Screen. Data for the rad18 strain (AID 177); conditions: S. cerevisiae rad18 mutant growth inhibition, stronger effect = higher value
Method in brief: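 Inhibition values reflect reduced yeast growth compared with vehicle-treated controls, using a strain engineered with a DNA damage repair defect.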

[14] = NCI Yeast Anticancer Drug Screen. Data for the rad50EPP+ strain (AID 151);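 also: 0% = growth of vehicle-treated control cultures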; conditions: S. cerevisiae rad50 mutant strain, stronger effect = higher value
Method in brief: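 Strain rad50EPP+; compound exposure; % growth inhibition vs vehicle.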

[15] = NCI Yeast Anticancer Drug Screen. Data for the mgt1 strain (AID 153); conditions: S. cerevisiae mgt1 mutant growth inhibition, stronger effect = higher value
Method in brief: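 Read-out: yeast growth inhibition vs vehicle control. Strain mgt1, drawn from a panel altered in DNA damage repair or cell cycle control.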

[16] = NCI Yeast Anticancer Drug Screen. Data for the CLN2oe strain (AID 163);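 also: 0% = growth of vehicle-only control cultures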; conditions: S. cerevisiae CLN2oe strain, stronger effect = higher value
Method in brief: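 Strain altered in cell-cycle control, incubated with compound; growth compared to solvent-treated controls.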

[17] = at 5.0 µM (retest, dose inferred, filed as 0.5)
[18] = at 50.0 µM (retest, dose inferred, filed as 5.0)

Measured: growth inhibition

Oc1ccc(SCc2ccc(NCc3ccccc3)cc2)cc1
inactive: [1]; at 1.2 µM -4% | [1]; at 3.7 µM -27% | [1]; at 11.0 µM -26% | [1]; at 33.0 µM 19% | [2]; at 1.2 µM -32% | [2]; at 3.7 µM -35% | [2]; at 11.0 µM -52% | [2]; at 33.0 µM -4% | [3]; at 1.2 µM 0% | [3]; at 3.7 µM -13% | [3]; [17] 22% | [3]; at 11.0 µM -11% | [3]; at 33.0 µM 23% | [3]; at 50.0 µM 66.8% | [4]; at 1.2 µM -7% | [4]; at 3.7 µM 1% | [4]; [17] 12% | [4]; at 11.0 µM -13% | [4]; at 33.0 µM 20% | [4]; [18] 55% | [5]; at 1.2 µM -30% | [5]; at 3.7 µM -44% | [5]; at 11.0 µM -31% | [5]; at 33.0 µM 29% | [6]; [17] 42% | [6]; [18] 63% | [7]; [17] 38% | [7]; [18] 56% | [7]; at 50.0 µM 49.4% | [8]; at 1.2 µM 20% | [8]; at 3.7 µM 14% | [8]; [17] 53% | [8]; at 11.0 µM 11% | [8]; at 33.0 µM 60% | [8]; [18] 50% | [9]; at 1.2 µM -16% | [9]; at 3.7 µM -46% | [9]; at 11.0 µM -33% | [9]; at 33.0 µM 9% | [10]; at 1.2 µM -8% | [10]; at 3.7 µM -25% | [10]; at 11.0 µM -14% | [10]; at 33.0 µM 18% | [11]; at 1.2 µM -33% | [11]; at 3.7 µM -63% | [11]; at 11.0 µM -41% | [11]; at 33.0 µM 26% | [12]; [17] 19% | [13]; at 1.2 µM 22% | [13]; at 3.7 µM 7% | [13]; at 11.0 µM 12% | [13]; at 33.0 µM 32%
active: [1]; at 100.0 µM 89% | [2]; at 100.0 µM 91% | [3]; [18] 94% | [3]; at 100.0 µM 87% | [4]; at 50.0 µM 87.1% | [4]; at 100.0 µM 89% | [5]; at 100.0 µM 89% | [6]; at 50.0 µM 77.7% | [8]; at 50.0 µM 87.3% | [8]; at 100.0 µM 90% | [9]; at 100.0 µM 91% | [10]; at 100.0 µM 86% | [11]; at 100.0 µM 87% | [12]; [18] 75% | [12]; at 50.0 µM 79.8% | [13]; at 100.0 µM 91%

Cc1ccc([N+]2=NC(c3ccccc3)=NN(c3ccccc3)C2)cc1
active: [2]; at 100.0 µM 96% | [15]; at 33.0 µM 89% | [15]; at 100.0 µM 97% | [3]; at 33.0 µM 84% | [3]; at 50.0 µM 97% | [3]; at 100.0 µM 95% | [4]; at 50.0 µM 91.8% | [4]; at 100.0 µM 96% | [5]; at 100.0 µM 96% | [6]; at 50.0 µM 95.3% | [16]; at 100.0 µM 96% | [7]; at 50.0 µM 95.8% | [8]; at 33.0 µM 94% | [8]; [18] 98% | [8]; at 50.0 µM 97.2% | [8]; at 100.0 µM 96% | [9]; at 33.0 µM 83% | [9]; at 100.0 µM 97% | [10]; at 33.0 µM 78% | [10]; at 100.0 µM 97% | [11]; at 33.0 µM 87% | [11]; at 100.0 µM 97% | [12]; at 50.0 µM 97.2% | [13]; at 33.0 µM 90% | [13]; at 100.0 µM 96%
inactive: [2]; at 1.2 µM 1% | [2]; at 3.7 µM 5% | [2]; at 11.0 µM 8% | [2]; at 33.0 µM 27% | [14]; at 1.2 µM 5% | [14]; at 3.7 µM 15% | [14]; at 11.0 µM 35% | [14]; at 33.0 µM 45% | [14]; at 100.0 µM 45% | [15]; at 1.2 µM 7% | [15]; at 3.7 µM 9% | [15]; at 11.0 µM 9% | [3]; at 1.2 µM 6% | [3]; at 3.7 µM 0% | [3]; [17] 15% | [3]; at 11.0 µM 2% | [3]; [18] 41% | [4]; at 1.2 µM -1% | [4]; at 3.7 µM -3% | [4]; [17] 2% | [4]; at 11.0 µM 1% | [4]; at 33.0 µM 65% | [4]; [18] 16% | [5]; at 1.2 µM 5% | [5]; at 3.7 µM 5% | [5]; at 11.0 µM 18% | [5]; at 33.0 µM 44% | [6]; [17] 10% | [6]; [18] 12% | [16]; at 1.2 µM 2% | [16]; at 3.7 µM -1% | [16]; at 11.0 µM 2% | [16]; at 33.0 µM 46% | [7]; [17] 11% | [7]; [18] 69% | [8]; at 1.2 µM 0% | [8]; at 3.7 µM -1% | [8]; [17] -2% | [8]; at 11.0 µM 12% | [9]; at 1.2 µM 0% | [9]; at 3.7 µM 4% | [9]; at 11.0 µM 7% | [10]; at 1.2 µM 1% | [10]; at 3.7 µM 4% | [10]; at 11.0 µM 7% | [11]; at 1.2 µM 0% | [11]; at 3.7 µM 1% | [11]; at 11.0 µM 5% | [12]; [17] 3% | [12]; [18] 45% | [13]; at 1.2 µM 2% | [13]; at 3.7 µM 11% | [13]; at 11.0 µM 11%
